In PubChem BioAssay AID1423 (NMMLSC, 2008):
Among all 220,000 compounds or so, about 750 (0.34%) were called active. Rule as the data show it: active = response below about 60% or above about 140%; inactive = in between. Shown is part of a subset that was picked to be rich in actives.

Each molecule was assayed against Guanine nucleotide-binding protein G(o) subunit alpha (Homo sapiens) (UniProt P09471) (assay: compounds changing RGS8 association with Galphao – biochemical, multiplexed bead flow cytometry, primary screen (AID 1423;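 also: Galphao activated as the GDP aluminium fluoride complex binding bead-coupled RGS8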)). Settings: at 10 µM, actives lie on both sides.
Chain of Guanine nucleotide-binding protein G(o) subunit alpha (Homo sapiens) (P09471 whole entry, looked up): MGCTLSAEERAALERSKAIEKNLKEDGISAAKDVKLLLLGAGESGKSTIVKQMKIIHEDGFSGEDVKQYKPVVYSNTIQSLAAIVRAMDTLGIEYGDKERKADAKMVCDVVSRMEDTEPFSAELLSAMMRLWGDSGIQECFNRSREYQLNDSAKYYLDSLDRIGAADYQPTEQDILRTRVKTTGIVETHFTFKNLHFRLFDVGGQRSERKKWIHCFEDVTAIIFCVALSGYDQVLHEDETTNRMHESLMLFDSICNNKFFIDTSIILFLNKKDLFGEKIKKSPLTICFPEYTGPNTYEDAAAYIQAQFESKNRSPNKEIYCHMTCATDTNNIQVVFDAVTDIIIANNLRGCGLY

Response (percent of control binding), active:
Cc1ccc(Cn2ccc(NC(=O)c3cc(C(C)C)on3)n2)cc1 55.8%
CCC(=O)N1CCC(C(N)=O)(N2CCCCC2)CC1 163% [activator]
Cc1ccc(OCC(O)CN2CCN(CC(O)COc3ccc(C)cc3Cl)CC2)c(Cl)c1 (stereo unspecified) 165% [activator]
Nc1ccc(C(=O)OCC(=O)NC2CCS(=O)(=O)C2)cc1[N+](=O)[O-] (stereo unspecified) 6.98%
CCOC(=O)C1=C(c2ccccc2)N=C2SCC(=O)N2C1c1ccc(O)c(OC)c1 (stereo unspecified) 144% [activator]
COc1ccc(C(=O)NNc2cc(C)nc(NNC(=O)c3ccc(OC)cc3)n2)cc1 54%
COc1ccc(CCC(=O)OCC(=O)Nc2ccc(C)c(S(=O)(=O)N(C)C)c2)cc1 57.7%
Cn1c(=O)c2c(n(Cc3ccccc3)c1=O)NC(=O)C2CC(=O)N1CCc2ccccc2C1 (stereo unspecified) 12.1%
COc1cc(C2/C(=C(\O)c3ccc4c(c3)CC(C)O4)C(=O)C(=O)N2Cc2ccco2)ccc1O (stereo unspecified) 12.8%
CCCn1nnnc1NC(=O)COc1ccc(Cl)cc1C 11.9%
O=C(OCC1O[C@@H](OC(=O)c2cc(O)c(O)c(O)c2)[C@@H](OC(=O)c2cc(O)c(O)c(O)c2)[C@@H](OC(=O)c2cc(O)c(O)c(O)c2)[C@@H]1OC(=O)c1cc(O)c(O)c(O)c1)c1cc(O)c(O)c(O)c1 (stereo partly specified) 46.9%
Cc1cc(C)n(CC(O)CN(c2ccccc2)S(=O)(=O)c2ccc3ccccc3c2)n1 (stereo unspecified) 15%
CCn1c(CSCc2c(Cl)cccc2Cl)n[nH]c1=S 55.5%
CN1CCN(C(CNS(=O)(=O)c2cccs2)c2cccnc2)CC1 (stereo unspecified) 10.6%
COc1ccc(C(=O)COC(=O)c2ccc3ccccc3n2)cc1 28.9%
CCCC(=O)N=c1sc2cccc(F)c2n1C 37.2%

Response (percent of control binding), inactive:
Cc1noc(C)c1S(=O)(=O)N(C)Cc1ccccc1 98%
COc1ccc(OC)c(/C=N/NC(=O)CSc2nnc(C)n2-c2ccccc2)c1 95.2%
CCOC(=O)NNc1cc(C(F)(F)F)ccn1 133%
COc1ccc(COCC(O)CN2CCC(C(N)=O)CC2)cc1 (stereo unspecified) 104%
O=C(O)/C=C/c1ccc(OCCCF)cc1 98%
Cc1cccc(C)c1NC(=O)Nc1ccccc1-n1ccnc1 101%
CN(C)S(=O)(=O)c1cccc(NC(=O)COC(=O)/C=C/c2cccs2)c1 102%
N=C1C(=O)OCC1c1ccccc1NC(=O)CN1CCCCC1 (stereo unspecified) 100%
NS(=O)(=O)c1ccc(CCNC(=O)CCCn2c(SCC(=O)N3CCCC3)nc3ccsc3c2=O)cc1 103%
O=C(Cn1nnc(-c2ccccc2)n1)N/N=C/c1ccc(-c2ccc(Cl)cc2)o1 101%
CC(=O)c1cccc(-n2nnnc2SCC(=O)NNC(=O)C2CCCCC2)c1 91.2%
O=C(N/N=C/c1cccc([N+](=O)[O-])c1)c1ccncc1 99.5%
O=C(COc1nc2ccccc2nc1N1CCOCC1)NCC(F)(F)F 86%
O=C1C2N=NN(CC(=O)N3N=C(c4cccc5ccccc45)CC3c3ccccc3)C2C(=O)N1c1ccccc1 (stereo unspecified) 90.3%
CC(=O)c1ccc(N=C2SCCCN2C(=O)C2CCCCC2)cc1 95.4%
CCOC(=O)C1C(c2ccc(Cl)cc2)NC(=S)NC1(O)C(F)(F)F (stereo unspecified) 102%
COc1ccc(S(=O)(=O)N2CCCCCC2)cc1C(=O)OCC(=O)Nc1cc(C)on1 100%
CC(NC(=O)C1CCC(CNc2c(N3CCOCC3)c(=O)c2=O)CC1)c1ccccc1 (stereo unspecified) 99.7%
COc1cc(C(=O)NCc2ccc(-n3cccc3)cc2)cc(OC)c1OC 103%
NC(=O)C1(N2CCCCC2)CCN(C(=S)Nc2ccc(Cl)cc2)CC1 129%
Cc1ccc(S(=O)(=O)CC(=O)Nc2c(C)n(C)n(-c3ccccc3)c2=O)cc1 97.4%
Cc1ccccc1/[N+]([O-])=C/c1ccncc1 100%
O=C(COC(=O)/C=C/c1ccc2c(c1)OCO2)NC1CCS(=O)(=O)C1 (stereo unspecified) 99.8%
COC(=O)C1=C(C)N(c2ccc(C)cc2)/C(=C/c2ccc(O)cc2)C1=O 99.9%
COC(=O)c1cc(NC(=O)C2C3C=CC(C3)C2C(=O)O)cc(C(=O)OC)c1 (stereo unspecified) 100%
O=C(COC(=O)c1ccc[nH]c1=O)Nc1ccc2c(c1)OC(F)(F)O2 104%
Nc1ccc(C(=O)OCC(=O)NC2CCCc3ccccc32)cc1[N+](=O)[O-] (stereo unspecified) 101%
COc1ccccc1-n1cn[nH]c1=S 102%
Cc1cccc(C)c1OCC(O)CN1CCCCC1 (stereo unspecified) 99.3%
Cc1ccc(Cn2ccc(NC(=O)C3C4CCC(C4)C3C(=O)O)n2)cc1 (stereo unspecified) 102%
O=Cc1ccc(OCc2cn3ccccc3n2)cc1 101%
CS(=O)(=O)N(Cc1ccccc1)c1ccc(C(=O)NN=C2CCCCCC2)cc1 103%
COc1ccc(C(=O)NNC(=O)c2cc(C)[nH]n2)cc1 121%
S=c1[nH]nc(CSCc2ccc(Cl)cc2Cl)n1-c1ccccc1 92.7%
CC(=O)NC1C(OCc2ccccc2)OC(COC(C)=O)C(OC(C)=O)C1OC(C)=O (stereo unspecified) 105%
Cc1ccccc1Cn1nc(C)c(NC(=O)C(F)(F)F)c1C 106%
Cc1ccc(NC(=O)/C(=C/c2ccc([N+](=O)[O-])cc2)NC(=O)c2ccccc2)cc1 106%
CCOc1cc2[nH]c(=S)n(CCN3CCCCC3C)c(=O)c2cc1OCC (stereo unspecified) 111%
COc1cc(/C=C(/NC(=O)c2ccc(Cl)cc2Cl)C(=O)O)cc(OC)c1OC 75.5%
CCCCN1CCNC1=S 99.3%
CC(NC(=O)CCC(=O)N1CCN(S(=O)(=O)c2ccc(Cl)cc2)CC1)c1ccccc1 (stereo unspecified) 101%
COc1ccc(OC)c(-n2c(-c3ccn[nH]3)n[nH]c2=S)c1 98.6%
CCOc1ccccc1NC(=O)CCN1CCN(S(=O)(=O)c2ccc(OC)cc2)CC1 99.6%
CCCCC(CC(C)O)c1n[nH]c(=S)n1-c1ccccc1 (stereo unspecified) 108%
O=C(NCCCN1CCOCC1)c1ccccc1NS(=O)(=O)c1ccc(Br)cc1 99.3%
Cn1cc(-c2ccccc2)cc(C#N)c1=O 103%
COC(=O)c1c(NC(=O)CN2CCN(S(=O)(=O)c3ccccc3[N+](=O)[O-])CC2)sc2c1CCC(C)C2 (stereo unspecified) 104%
OC(c1nc2ccccc2[nH]1)C(O)C(O)C(O)c1nc2ccccc2[nH]1 (stereo unspecified) 100%
Cc1ccc(N2C(=O)C(Cc3ccccc3)NC2=S)cc1 (stereo unspecified) 102%
COc1cc(CCC(=O)OCC(=O)Nc2cccc(S(N)(=O)=O)c2)cc(OC)c1OC 95.2%
Cc1ncn2cc(-c3ccc(Cl)cc3Cl)[nH]c(=O)c12 102%
CC(=O)n1cc([C@@H]2C=C(C(=O)N3CCN(Cc4ccc5c(c4)OCO5)CC3)O[C@H](OCc3ccc(CO)cc3)C2)c2ccccc21 102%
COc1ccc(-c2onc(C)c2-c2ccc3c(c2)OCCO3)c(O)c1 101%
O=C(CC1SC(=Nc2ccccc2F)N(CCN2CCOCC2)C1=O)Nc1ccc(F)cc1F (stereo unspecified) 97.3%
Nc1nnn(CC(=O)N/N=C/c2ccccc2)n1 99.3%
COCCCN1C(=O)C(=O)/C(=C(/O)c2ccc3c(c2)CC(C)O3)C1c1cccnc1 (stereo unspecified) 89.7%
Cc1ccc(NCc2n[nH]c(=S)n2-c2ccccc2)cc1Cl 99.7%
COc1ccccc1C(=O)n1nc(-c2ccccc2)nc1N 101%
COc1cccc(C(=O)NNC(=O)c2ccccc2Br)c1 107%
Cc1ccc(N2C(=O)C3CC3C2=O)cc1 (stereo unspecified) 101%
Cc1nc(N2CCOCC2)nc2c1CCCC2 99.2%
CC(C)(C)CN1C(=O)C(=O)NC[C@H]1Cc1cccc2ccccc12 96.5%
O=C(CN1CCCCCC1)N1c2ccccc2Sc2ccc(C(F)(F)F)cc21 107%
COc1ccccc1CCNC(=O)CSc1nnc2ccc(-c3cccnc3)nn12 92.2%
O=C(CCc1ccccc1)Nc1ccc(NC(=O)C2CCCCC2)nc1 105%
C[C@@H]1NC(=O)c2cc([N+](=O)[O-])cc(F)c2NCCC[C@@H](C(N)=O)NC(=O)[C@H](CC(N)=O)NC1=O 100%
CC1(C)C2CC=C(/C=N/NC(=O)c3ccc(Cl)cc3)C1C2 (stereo unspecified) 105%
Cc1ccc(C(=O)C(=S)N2CCOCC2)cc1 110%
Cn1c(=NC(=O)C2CC2)sc2cc(F)cc(F)c21 96.6%
CN1CCN(C2=NCCO2)CC1 100%
O=S(=O)(c1ccccc1)N(CC(O)CN1CCCCC1)c1ccccc1 (stereo unspecified) 101%
COc1ccc(NC(=S)N2CCc3cc(OC)c(OC)cc3C2)cc1 103%
COc1ccc(N2C(=O)CNC2=S)cc1 102%
O=C(Cc1ccccc1)NCC1OCCc2ccccc21 (stereo unspecified) 100%
O=S(=O)(c1ccc(Br)cc1)c1nc(-c2ccccc2)oc1NCc1cccnc1 103%
O=C(CSc1nnc(-c2cccs2)n1Cc1ccccc1)N1CCc2ccccc2C1 97%
COc1cccc2c(N/N=C/c3ccco3)cc(C)nc12 96.9%
COc1ccc(/C(O)=C2\C(=O)C(=O)N(Cc3ccco3)C2c2ccc(OC)cc2OC)cc1 (stereo unspecified) 98.3%
CCOC(=O)c1c(/N=C/C2C(=O)CC(C)(C)CC2=O)sc(C)c1C 113%
C=CCOC(=O)C1=C(C)N=C2SCCC(=O)N2C1/C=C/c1ccccc1OC (stereo unspecified) 92.4%
